{"source": "the supplement of paper PMC11417369", "note": "± gives the standard deviation of the averaged measurements. In all, about 25,000 sequences were measured (“ln(normalized median fluorescence intensity)”: median about 8.9, highest 2% from about 10 on). Many of the other results were omitted from the sample, so the highest values are more common in it than they were.", "data": [{"system": "PfAP2-LT AP2 domain (GST-tagged)", "experiment": "gcPBM binding intensity (ln(normalized median fluorescence intensity)); higher = stronger DNA binding", "in_short": "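Binding intensity is the highest Masliner-normalised natural-log median intensity over replicate spots in either probe orientation. To obtain it, GST-tagged P. falciparum DNA-binding domains made in E. coli were incubated for 1 h on an Agilent 4 × 180k array of primer-extended double-stranded 36-bp intergenic genomic probes plus negative controls. Detection used Alexa488 anti-GST antibody with scanning at 488 nm.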", "values": [{"sequence": "CATATACTCGGACACACACACACACCGACAAAAAAA [CACACA_site4433]", "gcPBM binding intensity (ln)": "10.1 ± 0.41"}, {"sequence": "TCTATACCTATTCTTACACACATATGTATAAATATA [CACACA_site6407]", "gcPBM binding intensity (ln)": "9.04 ± 0.36"}, {"sequence": "AAAAAAAAAAAAAGTACACACATACAGATAAATATA [CACACA_site5067]", "gcPBM binding intensity (ln)": "9.16 ± 0.48"}, {"sequence": "ATAAATAAAAAACACACACACACACCCAAAAAAAAA [CACACA_site2624]", "gcPBM binding intensity (ln)": "9.88 ± 0.3"}, {"sequence": "TTTTTTTTTGTTAGTTGTACGTTAAATGAATTTACT [XGTACX_site7675]", "gcPBM binding intensity (ln)": "8.67 ± 0.57"}, {"sequence": "AAAAAAAAAAAAAAAACACACACATACACCCAAAAA [CACACA_site7910]", "gcPBM binding intensity (ln)": "9.78 ± 0.23"}, {"sequence": "GACAAAAAATTAAAATAAAATAATAATATAATAAAA [GTGCAC_negctrl_site234]", "gcPBM binding intensity (ln)": "8.55 ± 0.67"}, {"sequence": "TAAATTAAAAGACACACACACAAAAAAAAAAAAAAA [CACACA_site7131]", "gcPBM binding intensity (ln)": "9.4 ± 0.44"}, {"sequence": "ATGATTTATTATTATACACACAAAAAAAAAAAAGGA [CACACA_site264]", "gcPBM binding intensity (ln)": "8.84 ± 0.42"}, {"sequence": "AAATATATTATAAATTGTACGTTTATATATATTATT [XGTACX_site5110]", "gcPBM binding intensity (ln)": "8.69 ± 0.47"}, {"sequence": "TCTTTTTTTTTTTATTGTACAAGAAAAGGAAAAAAT [XGTACX_site3717]", "gcPBM binding intensity (ln)": "8.05 ± 0.31"}, {"sequence": "AAAAAGGATAAACACACACACACACCGATATATATA [CACACA_site8206]", "gcPBM binding intensity (ln)": "10.34 ± 0.099"}, {"sequence": "CACTAAAATGGACACACACACACACCGATATATATA [CACACA_site6139]", "gcPBM binding intensity (ln)": "10.1 ± 0.23"}, {"sequence": "CGCGCACCCAGACACACACACACACCGATATATATA [CACACA_site8687]", "gcPBM binding intensity (ln)": "10.1 ± 0.48"}, {"sequence": "TTCATTTATATAATCACACATTTTATCATCTATGTT [CACACA_site4327]", "gcPBM binding intensity (ln)": "8.98 ± 0.47"}, {"sequence": "AAAAATTTTAATTAGGAACACACATATATATATATA [CACACA_site9016]", "gcPBM binding intensity (ln)": "9.48 ± 0.42"}, {"sequence": "TATATACATAAACACACACACACATATATATATATA [CACACA_site8707]", "gcPBM binding intensity (ln)": "9.89 ± 0.2"}, {"sequence": "TAAAACATAAGAGACACACACACATATATATATATA [CACACA_site3643]", "gcPBM binding intensity (ln)": "10.1 ± 0.16"}, {"sequence": "TACACAAGCAGACACACACACATATATATATATATA [CACACA_site1270]", "gcPBM binding intensity (ln)": "10.42 ± 0.071"}, {"sequence": "TTTATTTATTAATACACACACACACGCCCACAAAAT [CACACA_site6253]", "gcPBM binding intensity (ln)": "9.995 ± 0.05"}, {"sequence": "TATATATATATATATACATGCATCATTGTTCACCTT [TGCATGCA_site177]", "gcPBM binding intensity (ln)": "10.2 ± 0.35"}, {"sequence": "AAAAAAAAAAGACACACACACACACGGACACATACA [CACACA_site7363]", "gcPBM binding intensity (ln)": "10.3 ± 0.13"}, {"sequence": "ATTATGCTACAAGGAGAACACACAATTGCCACTTTT [CACACA_site8673]", "gcPBM binding intensity (ln)": "9.1 ± 0.46"}, {"sequence": "TATACAGATAAATACACACACATATATATATATATA [CACACA_site4178]", "gcPBM binding intensity (ln)": "10.2 ± 0.33"}, {"sequence": "ACAATAAAAATTTATGCATGTGAATTGAAAAAAAAA [TGCATGCA_site1037]", "gcPBM binding intensity (ln)": "8.72 ± 0.48"}, {"sequence": "ATATAAATAAATACAACACACATGTCATATCTAAAT [CACACA_site7533]", "gcPBM binding intensity (ln)": "9.12 ± 0.39"}, {"sequence": "AAAAAACAAAAACACACGCACACAAAAAAAAAAAAA [CACACA_site802]", "gcPBM binding intensity (ln)": "9.4 ± 0.33"}, {"sequence": "AAAAAAAAAAAAAAAACACACATACACGCACGCACA [CACACA_site7569]", "gcPBM binding intensity (ln)": "9.35 ± 0.23"}, {"sequence": "ATAAAAAAAAGAAAAACACACACATATATATATATA [CACACA_site8243]", "gcPBM binding intensity (ln)": "9.77 ± 0.27"}, {"sequence": "TTTACATTTCAGTAGACACACAAAAAATAATACTAA [CACACA_site512]", "gcPBM binding intensity (ln)": "8.76 ± 0.43"}, {"sequence": "TTGTTTCAAAATTAAACACACACAAAAAAAAAAAAA [CACACA_site8856]", "gcPBM binding intensity (ln)": "8.86 ± 0.52"}, {"sequence": "CAAGGACAATTTACAAACATAATATATGTATATATA [TGCATGCA_negctrl_site5]", "gcPBM binding intensity (ln)": "8.66 ± 0.55"}, {"sequence": "AAAAAAAAAAAAAAAACATGCAGTTAGTGGTTTTTT [TGCATGCA_site243]", "gcPBM binding intensity (ln)": "8.82 ± 0.4"}, {"sequence": "TATTAATCCTTTTGCTTGGAAACATTCAAAAGGAAG [CACACA_negctrl_site1129]", "gcPBM binding intensity (ln)": "8.18 ± 0.41"}, {"sequence": "TCTATACCTATTCTTACACACATATGTATTTATATA [CACACA_site4475]", "gcPBM binding intensity (ln)": "9.28 ± 0.46"}, {"sequence": "AAATAATTCAAAAAAACACACAAATTACAAAATAAA [CACACA_site269]", "gcPBM binding intensity (ln)": "8.92 ± 0.55"}, {"sequence": "CAAGCACAGAAACACACACACACACCGACACAGACA [CACACA_site4359]", "gcPBM binding intensity (ln)": "10.1 ± 0.15"}, {"sequence": "AAATAACACATATATACACACATATAAATATAATAT [CACACA_site2692]", "gcPBM binding intensity (ln)": "9.29 ± 0.34"}, {"sequence": "TACTCAAAAATTAATTAGCATAATATATATAAAAAT [GTGCAC_negctrl_site613]", "gcPBM binding intensity (ln)": "8.49 ± 0.45"}, {"sequence": "ATATATATATATATATGTACATATGTATATTTTTTT [XGTACX_site1299]", "gcPBM binding intensity (ln)": "9.77 ± 0.44"}, {"sequence": "TATAAACAGACGAAAACACACATATGTAAATATATA [CACACA_site4428]", "gcPBM binding intensity (ln)": "9.15 ± 0.44"}, {"sequence": "TAAAATGAATAAAATTGTACTTAATAATATTTTAAA [XGTACX_site5532]", "gcPBM binding intensity (ln)": "8.23 ± 0.57"}, {"sequence": "ATTATGTTTCTTTTTTTTTTTAAAGGATGTCTTTTT [CACACA_negctrl_site974]", "gcPBM binding intensity (ln)": "8.62 ± 0.56"}, {"sequence": "TATATACAAAATGCCTGTACATATATATTTATTTAT [XGTACX_site761]", "gcPBM binding intensity (ln)": "8.85 ± 0.35"}, {"sequence": "TATTTTTTTTGATATTGTACTTTTTTATTATTTTTT [XGTACX_site566]", "gcPBM binding intensity (ln)": "8.76 ± 0.51"}]}]}
